The list is not random: actives were taken first. Their share in the collection is about 3.1%.
S-ASM inh: inhibitors of human secretory acid sphingomyelinase | P17405 | placental ASM, HMU-PC fluorogenic substrate, 60 min | Potency, µM (highest dose often 57.5 µM), hits mostly inhibitors | hit rate 0.006% among 340,000
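Steps: dispense placental human ASM, pin compound, wait 10 min at room temperature, add HMU-PC0 substrate at 9 uM final, incubate 60 min at 37 °C, add stop solution raising pH to 10, read fluorescence.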
Pin1 inhibitor: blocks the human prolyl isomerase Pin1 | Q13526 | Pin1 FP peptide displacement, HiFluor488, 10 min | Potency, µM (titrated, usually from 115 µM), hits mostly inhibitors | hit rate 0.009% among 390,000; active means well fitted inhibition curve with a large enough effect in the polarisation, with a control signal flat, not every such curve was filed as active; inconclusive means small, poorly fitted or top-dose-only effect, or effect the other way, or a change in a side signal; inactive means no such curve, though single readings can be large or run the other way; the % refers to the polarisation
Target sequence (Q13526 whole entry, looked up): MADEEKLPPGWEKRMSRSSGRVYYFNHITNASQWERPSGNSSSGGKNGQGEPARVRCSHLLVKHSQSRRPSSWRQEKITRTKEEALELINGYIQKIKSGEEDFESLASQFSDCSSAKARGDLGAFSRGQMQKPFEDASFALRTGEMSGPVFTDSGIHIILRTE
PLK1 PBD inh: blocks phosphopeptide binding to human PLK1 polo-box domain | P53350 | Plk1 PBD binding of FITC phosphopeptide, fluorescence polarization | Potency, µM, actives largely listed as inhibitors | hit rate 2.8% among 360,000 | AID 720504; further: series mostly up to about 57 µM; nearly all actives have a fitted effect of over 65% in size
VDR inh: inhibitors of human vitamin D receptor | P11473 | VDR-SRC2-3 peptide fluorescence polarization, 2 h | Potency, µM, usual class: inhibitors | hit rate 0.93% among 400,000 | AID 504847
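Compounds are added to VDR with labelled SRC2-3 coactivator peptide and held 2 h at room temperature. Inhibition of the VDR–peptide interaction is then read as a change in fluorescence polarization.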
TDP1 block: TDP1 (human) enzyme inhibition | Potency, µM (doses to about 130 µM), usual class: inhibitors | recombinant TDP1, AlphaScreen DNA substrate cleavage | Q9NUW8 | hit rate 0.28% among 350,000; further: nearly all actives have a fitted effect of over 40% in size
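Steps: enzyme plus compound, 15 min RT; add biotin/phosphotyrosine-FITC oligonucleotide (15 nM final), react 5 min; add donor/acceptor beads (10 ug/ml final), 10 min; read AlphaScreen. Tdp1 at 1 nM final.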
Tb PFK block: inhibitors of T. brucei phosphofructokinase. AID 485367. T. brucei PFK, ADP-Glo luminescence. Potency, µM (titrated, usually from 57.5 µM), hits mostly inhibitors. hit rate 0.17% among 330,000. O15648; further: nearly all actives have a fitted effect of over 60% in size
Target sequence (O15648 whole entry, looked up): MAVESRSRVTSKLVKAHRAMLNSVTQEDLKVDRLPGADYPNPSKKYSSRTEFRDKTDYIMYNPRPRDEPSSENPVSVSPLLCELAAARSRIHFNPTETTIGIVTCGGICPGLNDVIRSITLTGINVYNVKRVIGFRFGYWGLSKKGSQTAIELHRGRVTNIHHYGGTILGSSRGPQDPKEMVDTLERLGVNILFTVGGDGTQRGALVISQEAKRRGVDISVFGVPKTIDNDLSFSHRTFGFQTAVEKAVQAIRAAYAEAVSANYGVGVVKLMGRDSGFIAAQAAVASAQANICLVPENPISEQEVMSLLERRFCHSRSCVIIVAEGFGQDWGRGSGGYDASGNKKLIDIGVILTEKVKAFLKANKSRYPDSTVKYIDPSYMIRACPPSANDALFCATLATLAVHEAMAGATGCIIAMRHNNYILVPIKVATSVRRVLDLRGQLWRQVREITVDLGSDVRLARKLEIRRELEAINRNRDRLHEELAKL
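In TEA buffer at pH 8.0 with 5 mM MgCl2, enzyme (1.25 nM) converted F6P (0.5 mM) and ATP (0.1 mM) for 45 min at room temperature. ADP product was read by luciferase luminescence.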
Numbers stand for hits; – = inactive; ? = inconclusive; · = not tested or not shown; [ ] = another dose, or the depositor's remark. Unless noted, the call rests on the fitted dose curve; in most records, active means well fitted curve in the direction sought with a large enough effect; inconclusive means small, poorly fitted or top-dose-only effect, or another doubt; inactive means no such curve, though single readings can be large; an effect the other way counts as inactive or inconclusive.

SMILES	S-ASM inh	Pin1 inhibitor	PLK1 PBD inh	VDR inh	TDP1 block	Tb PFK block
CCC1(c2ccccc2)C(=O)N(C(=O)OC(C)(C)C)N1C(=O)OC(C)(C)C (stereo not drawn)	–	–	–	–	·	–
O=C(N/N=C/c1ccoc1)c1cc(O)cc(O)c1	·	?	?	–	2.82µM	?
CC12CCC=CC1C(c1ccc(C(F)(F)F)cc1)N(Cc1ccccc1)C2=O (stereo not drawn)	·	–	·	–	–	·
Cc1nc2c(C(=O)NCCc3ccc(Cl)cc3)c[nH]n2c(=O)c1Cc1ccc(Cl)cc1	·	·	·	–	–	·
CCOc1cc(/C=C2/C(=O)ON=C2C)ccc1OCc1ccccc1F	–	–	0.84µM	–	·	–
CCNC(=O)c1sc(=S)n(-c2ccc(C)cc2)c1N	–	–	?	–	–	–
COc1ccccc1-c1nc2ccccc2nc1-c1ccccc1	–	–	–	–	–	–
Cc1nn(-c2ccccc2)c2nc(C(F)F)cc(C(F)F)c12	–	?	–	–	56µM	–
CCN(CC)CCC(=O)N1C/C(=C/c2ccccc2)C(=O)/C(=C\c2ccccc2)C1	–	–	–	45µM	·	·
CC(=O)Nc1ccc(NCC(O)COc2ccccc2)cc1 (stereo not drawn)	–	–	–	–	–	–
COc1cccc(C2c3c(ncn(-c4ccc(F)cc4)c3=N)Oc3ccc4ccccc4c32)c1 (stereo not drawn)	·	–	·	·	–	·
CCC(C)C(NC(=O)C1CCC(C)CC1)C(=O)Nc1ccc(OC)cc1 (stereo not drawn)	–	–	30µM	?	–	–
COc1ccccc1OCCOc1ccc(/C=C2\C(=N)N3N=C(S(C)(=O)=O)SC3=NC2=O)cc1	–	–	13µM	79µM	·	–
COc1cc(C(=O)NNC(=S)Nc2ccc(S(N)(=O)=O)cc2)cc(OC)c1OC	–	–	6.7µM	–	–	–
O=C(NCCN1C(=O)C2C3C=CC(C3)C2C1=O)NCc1ccccc1 (stereo not drawn)	–	–	–	89µM	–	–
O=C(CNC1CCCCCC1)c1cccs1	–	–	30µM	?	–	–
CC(=O)Nc1ccc(SC[C@H](CC(C)C)N2CCN(CC(C)C)CCC2=O)cc1	–	–	27µM	–	–	–
CC(C)Cn1c(N)c(C(=O)COC(=O)C2Cc3ccccc3CN2S(C)(=O)=O)c(=O)n(C)c1=O (stereo not drawn)	–	–	–	–	28µM	–
COc1cccc(Cn2nnc(C(=O)Nc3cc(C)ccc3OC)c2N)c1	–	?	26.7µM	?	–	–
CSc1nnc(C(C)(C)C)c(=O)n1/N=C/c1ccc(Cl)cc1	–	–	–	–	·	–
NC(C(=O)O)(c1ccc(P(=O)(O)O)cc1)C1CC1 (stereo not drawn)	·	·	·	–	–	·
S=C(Nc1ccc2cn[nH]c2c1)Nc1ccc(Cl)cc1Cl	–	–	15µM	?	–	–
COc1cc(/C=C2\N=C(C)OC2=O)cc(OC)c1OC	–	–	–	39.8µM	–	–
Fc1cc2[nH]c(=S)[nH]c2cc1Cl	–	–	–	–	–	–
COCC(O)CNc1ccccc1 (stereo not drawn)	–	–	24µM	?	–	–
SMILES	S-ASM inh	Pin1 inhibitor	PLK1 PBD inh	VDR inh	TDP1 block	Tb PFK block
COc1ccc(NC(=O)c2c(NC(=O)CCC(=O)O)sc(-c3ccccc3)c2C)cc1	–	?	24µM	?	–	–
CC(C)(C)c1ccc(COC(=O)Nc2ccc(F)cc2)cc1	–	–	–	–	–	–
COc1cccc(Cn2nnc(C(=O)Nc3ccc(C)cc3)c2N)c1	–	–	–	–	–	–
Cc1cccc(-c2noc(-c3ccccc3OCC(=O)Nc3ccccc3[N+](=O)[O-])n2)c1	·	–	·	–	–	·
CC12C=C(/C=C/C=C/c3ccco3)C(C)(C1)C(/C=C/c1ccco1)CC2=O (stereo not drawn)	·	·	·	·	2µM	·
CSCC[C@H](NC(=O)[C@H](Cc1ccc(OS(=O)(=O)O)cc1)NC(=O)[C@@H](N)CC(=O)O)C(=O)NCC(=O)N[C@@H](Cc1c[nH]c2ccccc12)C(=O)N[C@@H](CCSC)C(=O)N[C@@H](CC(=O)O)C(=O)N[C@@H](Cc1ccccc1)C(N)=O	·	·	·	–	–	·
c1ccc(-c2cc3ccccc3[nH]2)cc1	–	–	–	–	·	–
O=C(N/N=C/c1cc(Br)c(Br)o1)c1cc2ccccc2o1	–	?	–	–	50µM	–
COc1ccc(Cl)cc1NC(=O)Cc1ccc(NC(=O)N2CCCCc3ccccc32)cc1	·	–	·	–	–	·
Cc1ccc(S(=O)(=O)Nc2ccccc2-c2ccccc2)cc1	–	–	–	–	–	–
OCCCNCc1ccc(Cl)cc1Cl	–	–	29.9µM	–	–	–
CCn1nnnc1SCC(=O)N1CCCc2ccccc21	–	–	26.7µM	–	–	–
Cc1cc(NC(=O)CSc2ccc(Cl)cc2)no1	–	–	5.3µM	?	–	–
COc1cc2[nH]c(=O)n(CCCCCC(=O)N3CCN(c4ccccc4)CC3)c(=O)c2cc1OC	–	–	–	–	–	–
CCN1CCC(O)(/C=C/c2ccc(C(C)C)cc2)C(C(=O)/C=C/c2ccc(C(C)C)cc2)C1 (stereo not drawn)	?	–	–	40µM	·	·
CCCOc1ccc(NC(=O)CC2C(=O)N(c3ccc(Cl)cc3)C(=O)N2CCc2ccncc2)cc1 (stereo not drawn)	·	–	·	–	–	·
Cc1ccccc1CCNC(=O)C1CCC(=O)N(CCc2cccc(F)c2)C1 (stereo not drawn)	–	–	30µM	–	·	–
CCC(=O)Nc1ccc(N2CCOCC2)c(S(=O)(=O)Nc2ccc(Cl)cc2)c1	–	–	7.52µM	?	–	–
COc1ccc(NC(=O)c2cccc(N3C(=O)C4C5C=CC(C6CC56)C4C3=O)c2)c(OC)c1 (stereo not drawn)	–	–	24µM	–	–	–
CN(C)c1ccc2c3c(cccc13)C(=O)N(c1ccccc1)C2=O	·	·	·	·	–	–
COc1ccc(CN2C(=O)c3ccccc3C2C(=O)NC2CCCC2)c(OC)c1 (stereo not drawn)	–	–	–	–	–	–
CCC1C(C#N)=C(SCC(N)=O)NC2=C1C(=O)CC(C)(C)C2 (stereo not drawn)	–	–	27µM	–	–	–
CCOC(=O)c1c(C)oc2c1c(CN1CCN(C(=O)OCC)CC1)c(O)c1ccccc12	–	?	?	50µM	–	–
CNc1ccccc1C(C)(C)c1cc(C)[nH]n1	–	–	8.4µM	?	–	–
C=Cc1cc2c(s1)c1cnn(Cc3ccccc3F)c(=O)c1n2C	·	–	·	·	–	·
O=C(/C=C/c1ccc(Cl)c(Cl)c1)NC1=NCCS1	–	–	21µM	–	–	–
COC(=O)c1sc(NC(=O)c2ccc(Cn3cc(Cl)cn3)o2)c(C#N)c1C	–	–	2.99µM	?	·	–
Cc1ccc(C(c2c(C)[nH][nH]c2=O)c2c(C)[nH][nH]c2=O)cc1	–	–	26.7µM	?	·	?
CCCCOc1ccc(C(=O)NCC(=O)OC2CCOC2=O)cc1 (stereo not drawn)	–	–	?	–	–	·
